Screens from PubChem.
POLK inh – qHTS for Inhibitors of Polymerase Kappa | 400,000 tested, 0.53% active | purified Pol kappa, fluorescent DNA synthesis assay, 10 min | DNA polymerase kappa (Homo sapiens), Q9UBT6 | Potency, µM (titrated, usually from 107 µM), for inactives: at the highest dose activity, negative = inhibition, most hits filed as inhibitors; further: on the % scale 0 is the no-effect control and ±100 the full control effect
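Fluorescent qHTS in 1536-well format: enzyme (10 nM) and compound sat 15 min at room temperature before 50 nM substrate (final) was added. Signal taken at 0 and 10 min; no-enzyme buffer wells were negative controls.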
WRN helicase inh – qHTS for Inhibitors of WRN Helicase. 360,000 tested, 0.46% active. Bifunctional 3'-5' exonuclease/ATP-dependent helicase WRN (Homo sapiens), Q14191. Potency, µM (highest dose often 114 µM), for inactives: at the highest dose activity change, negative = inhibition, hits mostly inhibitors. WRN helicase unwinding, fluorescent forked duplex, kinetic; further: on the % scale 0 is the no-effect control and ±100 the full control effect; nearly all actives have a fitted effect of over 55% in size
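WRN at 20 nM final preincubated with compound 15 min at room temperature; reaction started with 100 nM fluorophore/quencher forked duplex oligonucleotide and 2 mM ATP final. Unwinding followed kinetically by red fluorescence (ex 525, em 598 nm).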
POLB inh – qHTS Assay for Inhibitors of DNA Polymerase Beta | 340,000 tested, 1.3% active | P06746 | Pol beta primer extension/strand displacement, fluorescence kinetic | Potency, µM (doses to about 114 µM), for the others: at the highest dose activity change, negative = inhibition, hits mostly inhibitors; further: on the % scale 0 is the no-effect control and ±100 the full control effect
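Values derive from four-parameter Hill fits of normalized kinetic data: reads at 0 and 10 min following addition of 50 nM substrate to 10 nM Pol beta preincubated 15 min with compound.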
Pol eta inh – qHTS for Inhibitors of Polymerase Eta | recombinant Pol eta, fluorescent DNA replication assay | Potency, µM (series often up to 114 µM), for inactives: top-dose activity change, negative = inhibition, usual class: inhibitors | 390,000 tested, 1.2% active; further: on the % scale 0 is the no-effect control and ±100 the full control effect
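Pol eta at 10 nM preincubated with compounds 15 min at room temperature; reaction started with fluorescent substrate (50 nM final) and read kinetically at 0 and 10 min.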
POLI inh – qHTS for Inhibitors of Polymerase Iota. DNA polymerase iota (Homo sapiens), Q9UNA4. Pol iota fluorescent replication assay, 10 min. Potency, µM (series often up to 115 µM), for inactives: top-dose activity, negative = inhibition, actives largely listed as inhibitors. 390,000 tested, 1% active. AID 588590, 2011
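Pol iota at 10 nM preincubated 15 min with compounds at room temperature; reaction started with fluorescent substrate, 50 nM final. Fluorescence read kinetically at 0 and 10 min; buffer-only wells as negative control.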
FEN1 inhibitor – qHTS Assay for the Inhibitors of Human Flap endonuclease 1 (FEN1); Potency, µM (top dose mostly 114 µM), for inactives: at the highest dose activity change, negative = inhibition, most hits filed as inhibitors; Recombinant FEN1 flap cleavage, fluorescence, 15 min; 390,000 tested, 0.35% active; further: on the % scale 0 is the no-effect control and ±100 the full control effect; nearly all actives have a fitted effect of over 65% in size
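Reaction started by adding substrate (50 nM final) to 10 nM enzyme after 15 min room-temperature compound preincubation. Reads at 0 and 15 min, with data normalized and fitted to a four-parameter Hill equation.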
* hit, by the source's call; [ ] = dose if it differs, or a comment. Most compounds without a hit are left out; they make up all but 2.4% or so of the library. The call rests on the fitted dose curve; in most records, active means well fitted curve in the direction sought with a large enough effect; inconclusive means small, poorly fitted or top-dose-only effect, or another doubt; inactive means no such curve, though single readings can be large; an effect the other way counts as inactive or inconclusive. Potency means the concentration at half of the fitted maximal effect.

`Cc1cccc(C)c1NC(=O)CSCC(=O)c1ccc(O)c(O)c1` gave POLK inh -40%, WRN helicase inh inconclusive, POLB inh -26%, Pol eta inh inconclusive, POLI inh 20µM* and FEN1 inhibitor -7%.
For Nc1cccc(-c2nc3ccccc3[nH]2)c1 the results were POLK inh -10%, WRN helicase inh -5%, POLB inh -9%, Pol eta inh -13%, POLI inh -11% and FEN1 inhibitor -16%.
For O=C(CN1CCNCC1)NC1CCCCC1 the results were POLK inh -1%[19.4 µM].
`CN1/C(=C\C=N\O)C(C)(C)c2ccccc21` gave POLK inh 0%, WRN helicase inh -6%, POLB inh 8%, Pol eta inh 0%, POLI inh 22% and FEN1 inhibitor 18%.
Screening CCOc1ccc(Br)cc1/C=N/O returned POLK inh -13%, WRN helicase inh -15%, POLB inh 26%, Pol eta inh 2%, POLI inh -2% and FEN1 inhibitor -11%.
Cc1ccccc1C(=O)NCc1ccc2c(c1)CCN2C(=O)c1ccccc1 was read as POLK inh -12%[60.1 µM], POLB inh 16%, Pol eta inh -8%, POLI inh 7% and FEN1 inhibitor -7%.
For COc1cccc([C@@H]2Nc3ccc(C(=O)O)cc3[C@@H]3C=CC[C@@H]32)c1OC the results were POLK inh 8%[60.1 µM], POLB inh 2%, Pol eta inh 8%, POLI inh 18% and FEN1 inhibitor -15%.
CN1CCc2c(sc(NC(=O)CSc3ccccc3)c2-c2nc3ccccc3s2)C1 was read as POLK inh -3%[60.1 µM], POLB inh 4%, Pol eta inh -14%, POLI inh 67% and FEN1 inhibitor 2%.
`CC1(C)CC(=O)C(N=Nc2cc(C(F)(F)F)ccc2Cl)=C(O)C1` gave POLK inh 6%, WRN helicase inh 3%, POLB inh -1%, Pol eta inh -16%, POLI inh 15% and FEN1 inhibitor 12%.
For COc1ccc(-c2coc3cc(O)ccc3c2=O)cc1O the results were POLK inh inconclusive, WRN helicase inh 2%, POLB inh 25µM*, Pol eta inh -11%, POLI inh inconclusive and FEN1 inhibitor -17%.
For O=C(N/N=C/c1ccco1)c1cccc(S(=O)(=O)Nc2ccccc2Cl)c1 the results were POLK inh inconclusive, WRN helicase inh inconclusive, POLB inh 22µM*, Pol eta inh 20µM*, POLI inh 45µM* and FEN1 inhibitor 5%.
Screening CCOc1cc2sc(N3CCC(C(=O)Nc4ccc(C)cc4)CC3)nc2cc1Br returned POLK inh 5%, POLB inh 34%, Pol eta inh -3%, POLI inh -2% and FEN1 inhibitor 16%.
CSCCC(NC(=O)c1ccccc1)C(=O)OCC(=O)NCc1ccco1 (configuration not stated) was read as POLK inh -21%, WRN helicase inh -14%, Pol eta inh inconclusive, POLI inh 71µM* and FEN1 inhibitor -4%.
CCN1CCCC1CNC(=O)c1ccc2c(c1)NC(=O)/C(=C\c1ccccc1Cl)S2 (configuration not stated) was read as WRN helicase inh 21% and Pol eta inh -23%.
CC1=NNC(=O)/C1=C\c1cn(-c2ccccc2)nc1-c1ccc(F)cc1 was read as POLK inh -9%, WRN helicase inh -21%, POLB inh 6%, Pol eta inh -8%, POLI inh 25µM* and FEN1 inhibitor -14%.
CCc1ccc(NC(=O)CS(=O)CC(=O)Nc2ccc(-n3cnnn3)c(C)c2)cc1 (configuration not stated) was read as POLK inh -13%, WRN helicase inh -23%, POLB inh 25µM*, Pol eta inh -2%, POLI inh 14% and FEN1 inhibitor -23%.
`Cc1ccc(/C=C2\SC(=S)N(C(Cc3ccccc3)C(=O)O)C2=O)cc1` (configuration not stated) gave POLK inh -2%, WRN helicase inh -7%, POLB inh 89µM*, Pol eta inh 79µM*, POLI inh 11% and FEN1 inhibitor 4%.
For COc1cc2ccc(=O)oc2c(O)c1O the results were POLK inh 50µM*, WRN helicase inh -14%, Pol eta inh -4%, POLI inh inconclusive and FEN1 inhibitor 8.9µM*.
`COC(=O)CSc1nc2c(c(-c3ccc(O)cc3)c1C#N)CCCC2` gave POLK inh -3%, WRN helicase inh -11%, POLB inh -2%, Pol eta inh -13%, POLI inh -19% and FEN1 inhibitor -3%.
Screening O=C(CSc1nc2c(cnn2-c2ccc(F)cc2)c(=O)[nH]1)Nc1ccccc1C(F)(F)F returned POLK inh -12%, POLB inh 7.9µM*, Pol eta inh -9%, POLI inh inconclusive and FEN1 inhibitor -14%.
For O=c1oc2ccc(F)cc2c2c1C1O[C@](c3ccsc3)(Cc3c1ccc1ccccc31)O2 the results were POLB inh 10µM*.
C=CCc1cccc2cc(-c3nc4ccc(C)cc4[nH]3)c(=O)oc12 was read as POLK inh -7%[60.1 µM], POLB inh 7%, POLI inh inconclusive and FEN1 inhibitor inconclusive.
For COc1ccc(Cl)cc1C(=O)Nc1nc2ccccc2[nH]1 the results were POLK inh -30%, WRN helicase inh -8%, POLB inh 45µM*, Pol eta inh -14%, POLI inh 79µM* and FEN1 inhibitor 11%.
O=C(CSc1nc2ccccc2o1)NC(=O)NCc1ccco1 was read as POLK inh -17%, WRN helicase inh -14%, POLB inh -4%, Pol eta inh inconclusive, POLI inh -9% and FEN1 inhibitor -15%.
Cc1nnc(N2CCCC(C(=O)NCc3ccccc3)C2)c2nn(-c3ccccc3)c(C)c12 (configuration not stated) was read as POLK inh -1%, POLB inh 29%, Pol eta inh -11%, POLI inh 22% and FEN1 inhibitor -4%.
For Cc1ccc(-n2ncc3c(NCc4ccccc4)ncnc32)cc1C the results were POLK inh -14%[60.1 µM], POLB inh 24%, Pol eta inh -13%, POLI inh 20% and FEN1 inhibitor -13%.
Cc1nn(CC(=O)NCc2cccc(Br)c2)c(=O)c2c1sc1ccccc12 was read as POLK inh -4%, POLB inh 6.3µM*, Pol eta inh -10%, POLI inh 7% and FEN1 inhibitor 3%.
`COc1cc(/C=N/NC(=O)COc2ccc(-n3cnnn3)cc2)ccc1OCC(N)=O` gave POLK inh inconclusive, WRN helicase inh -6%, POLB inh 16µM*, Pol eta inh -9%, POLI inh inconclusive and FEN1 inhibitor 9%.
